Screening results as filed in PubChem BioAssay.
ClpP mod: qHTS Assay for Activators of ClpP. Potency, µM (series often up to 57.5 µM), inactives show at the top dose activity change, negative = active. hit rate 1.9% among 340,000. purified B. subtilis ClpP, FRET peptide cleavage, 20 min. ATP-dependent Clp protease proteolytic subunit (Bacillus subtilis (strain 168)), P80244. AID 651965, 2013; active = well fitted falling curve with a large enough effect; inconclusive = small, poorly fitted or top-dose-only effect; inactive = no such curve, though single readings can be large or run the other way; also: potency is read from the fitted curve at half-maximal effect; the source files actives as falling curves though it sought activators and does not explain the sign; nearly all actives have a fitted effect of over 65% in size
Target sequence (P80244 whole entry, looked up): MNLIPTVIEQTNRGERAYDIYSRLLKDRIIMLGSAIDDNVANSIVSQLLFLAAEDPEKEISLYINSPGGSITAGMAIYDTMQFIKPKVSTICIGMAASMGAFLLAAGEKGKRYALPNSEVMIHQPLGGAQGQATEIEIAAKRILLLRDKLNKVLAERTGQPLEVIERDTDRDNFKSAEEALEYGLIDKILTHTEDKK
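ClpP 10 microg/mL final, pH 8 Tris/KCl buffer with BSA, glycerol, Tween-20; compound pinned in; FRET-FV substrate; RT 20 min; Ex320/Em430; ΔFRET vs ADEP 5.8 microM, DMSO, no enzyme.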
gsp antag: antagonizes gsp, the McCune-Albright syndrome mutation. gsp-mutant cells, cAMP HTRF, 30 min. AID 624288. Potency, µM (series often up to 76.9 µM), for the others: at the top dose activity change, negative = inhibition, hits mostly inhibitors. hit rate 0.4% among 340,000; calls by dose curve; cell line not stated here;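 also: intracellular cAMP measured with PDE inhibitor Ro 20-1724 present during compound exposure; potency is read from the fitted curve at half-maximal effect; % is scaled to controls: 0 for no effect and ±100 for the full control effect; nearly all actives have a fitted effect of over 65% in size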
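Cells, 2000/well, grown 16–24 h in DMEM 10% FBS with 0.5 mg/ml G418, then compounds plus […] (300 uM addition stock), 30 min at 37C. cAMP read by HTRF (cAMP-d2 and anti-cAMP antibody-K in lysis buffer) after 30 min RT.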
Akt phos inh: inhibitors of Akt phosphorylation; activity change, % for hits at 50 µM; hit rate 0.32% among 360,000; Neuro2A IGF-stimulated pAkt S473 HTRF, 20 min; stronger effect = lower value; AID 651550; in the data active = activity change below about -80%; inconclusive = mostly about -51% to -80%; also: % is scaled to controls: 0 for no effect and ±100 for the full control effect
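Neuro2A cells (4,500/well, DMEM with 0.5% FBS) were treated with compound at a single 50 µM final concentration, stimulated with 6 nM IGF for 20 min at 37 °C, and lysed. Phospho-Akt Ser473 was read by HTRF as 665/615 ratio ×10^4.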
gsp agonist: agonists of gsp mutant (McCune-Albright syndrome); gsp mutant cells, cAMP HTRF, 30 min; Potency, µM (top dose mostly 76.9 µM), inactives show at the top dose activation (cAMP increase), most hits filed as activators; hit rate 0.13% among 340,000; AID 624287; active = well fitted activation curve with a large enough effect; inconclusive = small, poorly fitted or top-dose-only effect, or another doubt; inactive = no such curve, though single readings can be large or run the other way; cell line not stated here;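 also: phosphodiesterase inhibitor Ro 20-1724 added with compounds to block cAMP breakdown; potency is read from the fitted curve at half-maximal effect; nearly all actives have a fitted effect of over 60% in size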
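Cells in DMEM/10% FBS with G418 were pretreated with compounds in DMSO plus […] (300 uM stock) for 30 min at 37C. cAMP was measured by HTRF (cAMP-d2 plus anti-cAMP antibody-K) after 30 min at room temperature.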
RXFP1 agonist: RXFP1 (human) receptor agonism; Q9HBX9; Potency, µM (series often up to 57.5 µM), for the others: at the highest dose activation, hits mostly activators; hit rate 0.3% among 370,000; HEK293T-RXFP1 cAMP TR-FRET, 30 min; response scale: percent of porcine relaxin response, buffer zero; AID 2676; active = well fitted activation curve with a large enough effect; inconclusive = small, poorly fitted or top-dose-only effect; also: potency is read from the fitted curve at half-maximal effect; % is scaled to controls: 0 for no effect and ±100 for the full control effect; nearly all actives have a fitted effect of over 60% in size
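HEK293T cells stably expressing RXFP1 were pretreated with the PDE4 inhibitor Ro 20174, exposed to compounds for 30 min at 37C, lysed, and cAMP was read by TR-FRET. Data normalized to buffer (basal) and 29 nM porcine relaxin (100%).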
RXFP1 antagonist: antagonists of human relaxin receptor RXFP1; Q9HBX9; AID 1259400; hit rate 0.59% among 350,000; activity change, negative = inhibition, % at 57.5 µM; HEK293-RXFP1, relaxin-stimulated cAMP HTRF, 30 min; stronger effect = lower value;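 active = activity change of -60% or lower, but not beyond a set lower limit; inconclusive = change between -60% and -40%, or beyond the set limit; inactive = change above -40%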; also: % is scaled to controls: 0 for no effect and ±100 for the full control effect
An asterisk follows results filed as active; i = inactive; ? = inconclusive; nt = no result given; [ ] = dose if it differs, or a comment. Hits are enriched below; roughly 2.7% of the tested compounds scored in any of these assays.

SMILES | ClpP mod | gsp antag | Akt phos inh | gsp agonist | RXFP1 agonist | RXFP1 antagonist
O=c1c2sccc2nc(SCc2cc(=O)n3cc(Br)ccc3n2)n1Cc1ccccn1 | -2% | 6% | i | 25%[15.4 µM] | 25µM* | 12
Cc1ccnc2c(Cl)cccc12 | -2% | nt | nt | nt | nt | nt
COc1cc(NC(=O)c2oc3c(c2C)-c2nn(Cc4cccc(Cl)c4)cc2CC3)cc(OC)c1 | 20µM* | nt | nt | nt | ? | -9
Cn1c(=O)c2ncn(CC(=O)NCCOc3ccccc3)c2n(C)c1=O | 3% | 13% | i | ? | 12% | -15
OC1(c2ccc(F)cc2)CSC(=Nc2cccnc2)N1Cc1ccco1 (configuration not stated) | nt | nt | i | 0%[15.4 µM] | 0% | -62*
O=C(NCCCN1CCCC1)[C@H](CSCc1ccccc1)N1Cc2ccccc2C1=O | nt | 11% | i | 5%[15.4 µM] | 1% | -60*
COCCn1c(=O)[nH]c2cc(C(=O)OC)ccc2c1=O | 28µM* | 1% | i | 5% | 4% | -11
COc1cc(C(=O)Nc2nnc(S(=O)(=O)N(C)c3ccccc3)s2)cc(OC)c1OC | -7% | nt | nt | nt | 0% | -64*
CC(C)N=c1scc(-c2ccco2)n1/N=C/c1ccc(O)c(O)c1 | -6% | ? | i | 23% | 2% | nt
CCOCCCNc1ncnc2c1[nH]c1ccccc12 | 16µM* | -22% | nt | 28% | 1% | -6
Nc1nc(N)nc(C2C=CCCC2)n1 (configuration not stated) | nt | 7% | i | ? | nt | -6
CCN1CCN(c2cc3c(nn2)Oc2ccccc2N3C)CC1 | 28µM* | -8% | i | -11% | 1% | -13
CC(C)(C)c1ccc(CC(=O)N2CCC2(C)C(=O)Nc2cccc3cccnc23)cc1 (configuration not stated) | -12% | nt | i | nt | nt | nt
Cc1cccc(NC(=O)c2cccc(NC(=O)Cc3cccs3)c2)c1 | nt | -12% | i | 19% | 0% | -107*
CCCc1cc(N2CCCC2)n2nc(C)c(-c3ccccc3)c2n1 | 32µM* | 1% | i | 3% | 2% | 0
CN(c1ccccc1)S(=O)(=O)c1cccc(C(=O)NC2CCCC2)c1 | 32µM* | 5% | i | -5% | nt | -4
COc1ccc(-c2c3c([nH]c(=S)c2C#N)CCC3)cc1 | -23% | 17% | i | 4.5µM* | 32µM* | 16
O=C(O)CCCNc1cc(N2CCN(C(=O)c3ccco3)CC2)c2noc3c2c1C(=O)c1ccccc1-3 | 0% | ? | i | -48% | -8% | -65*
C=CCNc1oc(-c2cccc3ccccc23)nc1C#N | 3.2µM* | 2% | i | ? | 22% | 28
COc1cc2c(cc1OC)/C(=C/C(C)=O)OC2 | -3% | nt | i | nt | nt | nt
COC(=O)c1c(C)nn(-c2ccc(F)cc2)c1-n1cccc1 | 0% | nt | nt | nt | 2% | -16
COc1ccc(-c2nn(-c3ccccc3)cc2CO)cc1OC | 11µM* | -9% | i | 10% | 2% | -6
CC(C)(C)c1nc2c(C#N)c(-c3ccc(Cl)cc3)ccn2n1 | 28µM* | -19% | i | -2% | 0% | -7
Cc1csc(NC(=O)c2cc3ccccc3o2)n1 | -5% | -6% | i | -2% | -1% | -10
COc1ccc(-c2cc3ccccc3[nH]2)cc1 | nt | 3% | i | 0%[15.4 µM] | 4% | -16
SMILES | ClpP mod | gsp antag | Akt phos inh | gsp agonist | RXFP1 agonist | RXFP1 antagonist
CCc1ccccc1N(CC)C(=O)c1cc2c(s1)-c1ccccc1SC2 | 14µM* | nt | nt | nt | 5% | -39
CN(C)c1ccc(CCC2C=Cc3ccccc32)cc1 (configuration not stated) | 4% | nt | nt | nt | nt | nt
Cc1ccc(N(Cc2cc3ccccc3[nH]c2=O)C(=O)c2ccco2)c(C)c1 | -21% | -10% | -112%* | -2% | -1% | -6
COc1ccc(C(=O)CC(=O)c2ccc(C(C)(C)C)cc2)cc1 | -20% | 1% | i | nt | nt | -6
Cc1ccc(-n2[nH]c(C)c(/C=N/Nc3ccc([N+](=O)[O-])cc3[N+](=O)[O-])c2=O)cc1 | 0% | 32µM* | i | ? | -1% | -74*
COC(=O)Cc1nnc(Nc2cccc(C)c2)c2ccccc12 | -1% | -11% | i | 1% | 2% | 4
Cc1nn(C(C)(C)C)c(OC(=O)c2ccc3c(c2)OCO3)c1Sc1ccccc1 | 32µM* | -13% | i | 14%[15.4 µM] | -1% | -6
CCOC(=O)c1c(NC(=O)Cn2nnc(-c3ccc(Cl)cc3)n2)sc(CC)c1C | -21% | 3% | nt | -25% | -1% | 5
CCN(c1ccc(F)cc1)S(=O)(=O)c1ccc2[nH]cc(C(=O)NCCCN3CCOCC3)c(=O)c2c1 | -29% | -3% | i | -1% | 3% | 2
Cc1cc2n(n1)C(c1ccccc1)Nc1ccccc1-2 (configuration not stated) | 25µM* | -10% | i | 5% | -1% | 5
Cc1cccc(N(Cc2ccccc2)C(=O)c2ccc(CS(C)(=O)=O)cc2)c1 | 0% | 9% | i | 18% | 0% | -6
Cc1c(Cl)cccc1NC(=O)C(C)n1c(=O)cc(-c2ccccc2)c2c(C)nn(C)c21 (configuration not stated) | 77% | nt | nt | nt | -1% | -4
CC(C)(C)C(=O)Nc1ccccc1C(=O)NCc1ccco1 | -6% | 4% | i | 29% | 0% | -24
CCCCC1(CC(=O)OC)C(=O)N(c2ccccc2)N(c2ccccc2)C1=O | 28µM* | -4% | i | -2%[15.4 µM] | -1% | -10
O=C(CSc1nnnn1C1CCCCC1)Nc1ccc(F)cc1 | nt | nt | i | 3%[15.4 µM] | 1% | 2
CCN(C(=O)COC(=O)Cc1coc2cc(C)ccc12)c1c(N)n(Cc2ccccc2)c(=O)[nH]c1=O | -1% | 3% | i | -2% | 0% | -1
CCNc1nc(NC(N)=S)nc(NC(C)(C)C)n1 | nt | nt | i | -11%[15.4 µM] | 1% | -28
COc1cccc(NC(=O)c2c(C)oc3nc(C)nc(N4CCCC4)c23)c1 | -1% | nt | nt | nt | 1% | -4
Cc1ccc(Cl)cc1N1CCN(C(=O)c2cccn2-c2nnc(N3CCCCC3)s2)CC1 | -2% | nt | nt | nt | 7% | 8
COc1ccc(-c2nc(C#N)c(N3CCN(c4cccc(Cl)c4)CC3)o2)cc1OC | 28µM* | 1% | i | 0% | 8% | 2
CCOC(=O)N1CCN(C(=O)c2ccc3c(=O)n(-c4ccc(OC)cc4)c(=S)[nH]c3c2)CC1 | -2% | -13% | i | 5% | -1% | 3
